Results: PubChem BioAssay (NCI)
Several values for one entry are separate records, joined by “and”; a condition that tells them apart may be missing. Identical values can stand only once. This is part of a sample that, as a whole, favours compounds with a hit. Of some 83,000 tested, about 20% had one in any assay.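 Percent growth is the endpoint: 0 to 100 indicates growth inhibition (40 means 60% inhibition), 0 means no net growth, and negative values indicate cell death.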 Values without a mark were called inactive. Activity calls are given as the source filed them. Rule for the calls: active = growth percent below 10; inactive = the rest.

system: HL-60(TB) leukemia; test: NCI-60 one-dose screen, 48 h (100 = growth as untreated, 0 = no growth, -100 = all killed); conditions: 10 µM unless noted

SMILES	growth
CCNC(=O)CCCCC(=O)c1c(C)[nH]c(/C=C2\N=C(c3ccc[nH]3)C=C2OC)c1C	66.9%
CN(C)CCCn1c2c(c3cc(-c4cccc(S(N)(=O)=O)c4)ccc3c1=O)C(=O)c1ccccc1-2	93.2%
O=C(Nc1cccc([N+](=O)[O-])c1)Nc1cccc([N+](=O)[O-])c1	13%
COc1ccc(-c2n[nH]nc2-c2csc3ccccc23)cc1OC	10.1%
COc1ccc(S(=O)(=O)N2CCCCCC2)cc1NC(=O)c1[nH]c(C)c2c1CCCCC2=O	7.56% (active)
CNC(=S)Sc1ccc([N+](=O)[O-])cc1[N+](=O)[O-]	-14.6% (active)
COC(=O)CC[C@H](C)[C@H]1CC[C@H]2[C@@H]3CC[C@@H]4CC5(CC[C@]4(C)[C@H]3CC(=O)[C@]12C)Nc1ccccc1NC5=NC(C)(C)C (some centres undefined)	43.6%
CCOc1ccc(Nc2nc(-c3c(C)nc4ncccn34)cs2)cc1	-34.1% (active)
O=C(c1ccccc1)C(Cl)C(Cl)c1ccccc1 (centres undefined)	25.2%
CN(CCNCc1ccccn1)CCNCc1ccccn1	6% (active)
CCCCOc1ccc(/C=N/Nc2cc(C)nc3ccc(Cl)cc23)cc1	-30.2% (active)
O=c1c2cc(F)ccc2sc2c(NCCCNCCO)nc3ccc(Cl)cc3c12	45.4%
CC(=O)Nc1ccc(O)cc1	88.3% and 74.2%
O=C(N/N=C/c1c(Cl)cccc1Cl)c1cccnc1Nc1cccc(C(F)(F)F)c1	28.1%
CCOc1ccc(/C=N/N=C(N)N)cc1OCC	64.5%
CCOC(=O)C1C(=O)C=C(c2ccc(OC)cc2)CC1c1sc(N(C)Cc2ccccc2)nc1Cl (centres undefined)	83%
NC(CCc1nc2ccccc2c(=O)[nH]1)C(=O)O (centres undefined)	103%
Cc1nnc(NS(=O)(=O)c2ccc(N=Nc3ccc(N)nc3N)cc2)s1	98.4% and 98.2%
COc1ccc(NC(=O)CSc2nc3ccc(Cl)cc3c(=O)n2-c2ccccc2C(F)(F)F)c(OC)c1OC	105%
C#COc1cccc(Nc2c(C#N)cnc3ncc(NC(=O)CCl)cc23)c1	19.6% [6.25 µM]

SMILES	growth
COc1ccccc1/C=C/C(=O)/C=C/c1ccccc1OC	15.1% and 18.7%
CCCCCCOc1ccc(C2(Cl)c3ccccc3N(C)c3ccccc32)cc1	65.4%
N#CC1CCc2c(c(-c3cn[nH]c3C(F)(F)F)nc3c(F)cc4[nH]ncc4c23)C1 (centres undefined)	47%
COc1ccc(CNC(=O)COc2ccc(/C=N/Nc3nc4ccccc4s3)cc2)cc1	105%
CNC(=O)c1c(NC(=O)c2ccc(C(F)(F)F)cc2)sc2c1CCC(=O)C2	-16.5% (active)
O=C1CCC(=O)N1CC1CC2CCC1C2 (centres undefined)	128% and 97.8%
CNNc1ncnc2c1cnn2-c1ccc(S(N)(=O)=O)cc1	83.5%
COc1ccc2c(c1)sc1nc(-c3ccccc3)c(-c3ccc(O)c(OC)c3)n12	44.2%
Cc1ccc(C)c(C(O)(c2cc(C)ccc2C)C2(O)CCCCC2)c1	96.5%
CC1=C(C(=O)OCC2CCN(C(=O)OC(C)(C)C)CC2)[C@@H](c2cccc(C#N)c2)C2=C(CC(C)(C)CC2=O)N1	16.8%
c1cncc(CNc2ccccc2-c2nnc(Nc3ccc4c(c3)OCCO4)o2)c1	8.71% (active)
C=C(C)[C@@H]1CC[C@]2(CN)CC[C@]3(C)[C@H](CC[C@@H]4[C@@]5(C)CCC(N)[C@@](C)(CO)[C@@H]5CC[C@]43C)[C@@H]12 (some centres undefined)	-66.1% (active)
NC(=O)c1cc2c3ccccc3ccn2c1-c1ccccc1	-3.94% (active)
COc1ccc2nc(NCCCNCCO)c3sc4ccc(F)cc4c(=O)c3c2c1	25%
CC(C)OC1OC(OC(C)C)C(OC(C)C)OC1OC(C)C (centres undefined)	87.2%
C=C1c2nc3ccccc3n2C=C(c2ccc(OC)cc2)N1Cc1ccccc1	80%
C#Cc1cccc(Nc2ncnc3cc(OC)c(OCCCCCCC(=O)NO)cc23)c1	2.38% (active)
CC(C)CCC[C@@H](C)[C@H]1CC[C@H]2[C@@H]3CC=C4C[C@@H](C(C(=O)O)C(=O)O)CC[C@]4(C)[C@H]3CC[C@]12C	-44.4% (active)
O=c1[nH]cc(Cl)cc1O	75.9%
